Compound activity deposited in PubChem by National Center for Advancing Translational Sciences (NCATS).
Rango dissoc inh – qHTS Assay for Inhibitors of RanGTP induced Rango (Ran-regulated importin-beta cargo) - Importin beta complex dissociation; Snurportin-1 (Homo sapiens) + GTP-binding nuclear protein Ran (Homo sapiens) + Importin …; Biochemical FRET Rango-importin beta, RanGTP-induced dissociation; actives 0.071% (n = 340,000); Potency, µM (doses to about 46.1 µM), without a hit: top-dose activity change, negative = inhibition; AID 540253, 2011; calls by dose curve; note: % of control where 0% means no effect; nearly all actives have a fitted effect of over 45% in size
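Compounds sat 5 min at room temperature with 0.1 uM Rango biosensor plus 0.25 uM importin beta, then FRET pre-read. RanGTP-RCC1 (0.6 uM Ran, 2mM GTP, 0.2 uM RCC1) added for 45 min, and the CFP/YFP post-read measured blocked complex dissociation.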
A549 tox – Nrf2 qHTS screen for inhibitors: counterscreen for cytotoxicity | A549 ARE-Fluc cells, CellTiter-Fluor viability, 18-24 h | Potency, µM (highest dose often 46 µM), inactives show at the highest dose activity change, negative = cytotoxicity, usual class: inhibitors | actives 0.16% (n = 390,000); note: % is set by controls: 0 for no effect and ±100 for the full control effect
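A549 ARE-Fluc cells in 5% FBS OPTI-MEM, 5000 cells/well, rested 2 h then exposed to compounds in concentration-response for 18-24 h at 37 °C. Viability by CellTiter-Fluor fluorescence (Ex 405/Em 525) after 30 min; luciferase luminescence (BugLite, 15 min, RT) read afterwards.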
Nrf2 ARE act – qHTS of Nrf2 Activators; AREc32 ARE-luciferase reporter (MCF7-derived line), luminescence, 24 h; Potency, µM (highest dose often 46.1 µM), for the others: at the top dose activation, hits mostly activators; actives 0.31% (n = 410,000); AID 624171, 2012; note: % of control where 0% means no effect; nearly all actives have a fitted effect of over 65% in size
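ARE-driven firefly luciferase activity in AREc32 cells measured after a 24 hr compound exposure at 37 deg C, using Steady-Glo reagent and a 30 min room-temperature hold.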
Nrf2 block – Nrf2 qHTS screen for inhibitors; Potency, µM (doses to about 46 µM), for the others: at the highest dose activity change, negative = inhibition, most hits filed as inhibitors; actives 2.1% (n = 360,000); A549 ARE-Fluc reporter, luciferase luminescence, 18-24 h; note: % is set by controls: 0 for no effect and ±100 for the full control effect; nearly all actives have a fitted effect of over 60% in size
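Nrf2 activity is the BugLite luminescence, read 15 min after reagent at room temperature, following CellTiter-Fluor cytotoxicity readout (30 min, 37C). Compound titrations were applied for 18-24 h to 5000 A549 ARE_Fluc cells/well in 5% FBS OPTI-MEM.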
Rango complex inh – qHTS Assay for Inhibitors of Rango (Ran-regulated importin-beta cargo) - Importin beta complex formation; Rango CFP/YFP FRET sensor + importin beta, 45 min; Potency, µM (highest dose often 92.2 µM), for inactives: at the top dose inhibition of complex formation; actives 0.031% (n = 340,000); AID 540263, 2011; calls by dose curve;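 note: 0% = DMSO wells and 100% = buffer wells lacking importin beta; nearly all actives have a fitted effect of over 15% in size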
Target sequence (Q14974 whole entry, looked up): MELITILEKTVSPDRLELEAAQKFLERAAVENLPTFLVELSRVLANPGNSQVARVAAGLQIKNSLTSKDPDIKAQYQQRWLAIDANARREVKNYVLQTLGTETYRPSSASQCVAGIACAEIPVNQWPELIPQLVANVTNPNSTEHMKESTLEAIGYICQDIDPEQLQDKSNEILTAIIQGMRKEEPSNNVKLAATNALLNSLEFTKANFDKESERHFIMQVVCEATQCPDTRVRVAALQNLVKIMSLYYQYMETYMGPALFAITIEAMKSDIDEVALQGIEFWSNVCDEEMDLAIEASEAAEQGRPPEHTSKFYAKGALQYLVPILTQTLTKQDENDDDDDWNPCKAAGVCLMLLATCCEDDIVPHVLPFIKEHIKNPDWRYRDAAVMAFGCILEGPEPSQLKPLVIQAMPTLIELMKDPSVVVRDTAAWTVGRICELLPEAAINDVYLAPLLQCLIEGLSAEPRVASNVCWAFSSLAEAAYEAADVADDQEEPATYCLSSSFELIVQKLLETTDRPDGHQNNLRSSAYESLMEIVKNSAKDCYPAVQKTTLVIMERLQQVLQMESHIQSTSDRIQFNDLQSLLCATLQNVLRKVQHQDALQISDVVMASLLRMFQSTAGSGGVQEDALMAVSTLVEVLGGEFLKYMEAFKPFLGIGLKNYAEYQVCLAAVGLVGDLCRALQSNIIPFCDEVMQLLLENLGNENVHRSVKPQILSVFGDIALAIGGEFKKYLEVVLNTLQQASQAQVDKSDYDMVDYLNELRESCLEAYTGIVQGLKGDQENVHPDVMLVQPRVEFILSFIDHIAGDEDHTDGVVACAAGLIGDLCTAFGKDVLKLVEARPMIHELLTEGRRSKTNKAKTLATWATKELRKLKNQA
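Inhibition scored from the CFP 486 nm/YFP 530 nm FRET ratio 45 min after adding 0.125 microM importin beta to 50 nM Rango biosensor preincubated 5 min with compound (room temperature, PBS with DTT, Tween-20, BSA). No-importin wells as positive control.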
* marks the source's active call; other numbers are inactive results; ? = inconclusive; nt = no result shown; [ ] = remark or other dose. Sampled rows, rich in hits. Any-hit rate of the full collection: about 2.3%. Unless noted, calls come from the whole dose curve; as a rule, active = well fitted curve in the direction sought with a large enough effect; inconclusive = small, poorly fitted or top-dose-only effect, or another doubt; inactive = no such curve, though single readings can be large; an effect the other way counts as inactive or inconclusive. Potency is the fitted concentration of half-maximal effect.

SMILES	Rango dissoc inh	A549 tox	Nrf2 ARE act	Nrf2 block	Rango complex inh
C=C1CC2C(=O)N(Cc3ccccc3)C(C(=O)O)C1N2C(=O)OC(C)(C)C (centres undefined)	nt	0%	nt	12%	nt
O=C1c2ccccc2C(=O)c2c(Nc3ccc(CCO)cc3)ccc(O)c21	14%	?	4µM*	?	1%
CCOC(=O)Cc1ccc(NC(=O)c2ccc(C(C)(C)C)cc2)cc1	1%	?	-1%	2.6µM*	1%
Cc1nc2c(-c3ccc(Cl)cc3)c(C)[nH]n2c(=O)c1Cc1ccccc1	20%	?	3%	15µM*	-6%
Cc1cccc(OCCSc2nc3ccccc3n2CC(=O)N2CCOCC2)c1	nt	0%	0%	6%	nt
CC(=O)c1ccc(NC(=S)N2CCN(S(=O)(=O)c3ccc(F)cc3)CC2)cc1	7%	2%	2%	18%	-2%
CCCC(=O)Nc1nc(C)c(-c2csc(Nc3ccccc3OC)n2)s1	0%	-3%	0%	11%	1%
O=C(NCCSCc1ccccc1Cl)C1CCN(S(=O)(=O)Cc2ccccc2)CC1	nt	0%	0%	-4%	nt
O=C(NC(C(=O)N/N=C/c1cc([N+](=O)[O-])ccc1O)c1n[nH]c(=O)c2ccccc12)c1ccccc1 (centres undefined)	16µM*	-5%	2%	-5%	?
Cc1ccccc1N1CC(c2nc3ccccc3n2CCC2CCCCC2)CC1=O (centres undefined)	nt	-2%	-4%	23µM*	nt
Cc1ccc(-n2nc(C)c3c2C(Br)C(C)(C)CC3=O)nc1 (centres undefined)	14%	-14%	12%	7.3µM*	1%
Clc1ccccc1-c1nnc2sc(-c3ccncc3)nn12	0%	2%	4%	0%	4%
Cc1ccc(Cl)cc1Nc1nc(-c2sc(NC(=O)C(C)(C)C)nc2C)cs1	-15%	3%	0%	12µM*	-1%
C/C(=N\N=C(N)N)c1cc(Cl)ccc1Cl	-11%	?	4%	16µM*	0%
O=S(=O)(/C=C/C=C/S(=O)(=O)c1ccccc1)c1ccccc1	-7%	?	-3%	26µM*	0%
CCOC(=O)c1c(-c2ccc(C)o2)csc1NC(=O)COC(=O)c1ccc(NC(N)=O)cc1	-11%	-11%	19%	16µM*	2%
COc1cccc(C(=O)Nc2cc(NC(=O)c3ccco3)ccc2OC)c1	9%	1%	0%	-24%	0%
CC(=O)Nc1ccc(S(=O)(=O)Nc2ccc3nc(C)sc3c2)cc1	-13%	-15%	1%	16µM*	1%
CC(C)NC(=O)C1(C)CCCCN1Cc1ccc(OCc2ccccc2)cc1 (centres undefined)	nt	nt	4%	nt	nt
O=C(Nc1ccccc1)C1CCN(S(=O)(=O)c2ccc3[nH]c4c(c3c2)CCCCC4)CC1	nt	-25%	-1%	16µM*	nt
O=C(N/N=C/c1ccc([N+](=O)[O-])s1)c1ccccc1	-15%	?	-2%	23µM*	-3%
Cc1nc(N2CCC(C)CC2)c2c(C)c(C(=O)Nc3ccc(C(F)(F)F)cc3)sc2n1	11%	?	0%	21µM*	1%
CC1=CC(c2ccc(Cl)cc2)n2nc(NC(=O)c3ccccc3)nc2N1 (centres undefined)	-9%	-5%	0%	-2%	?
COc1ccc(-c2cn(-c3ccccc3)c3[n+]2CCS3)cc1	-4%	-12%	2%	2.6µM*	-2%
Nc1[nH]n2c(=O)cc(-c3ccccc3)nc2c1N=Nc1ccc(S(N)(=O)=O)cc1	-1%	-21%	2%	?	?
SMILES	Rango dissoc inh	A549 tox	Nrf2 ARE act	Nrf2 block	Rango complex inh
Cc1ccc(NC(=O)C2CCN(S(=O)(=O)c3ccc(F)cc3)CC2)cc1	7%	-1%	0%	-33%	-3%
Cc1nc2cc(NC(=O)c3ccc(S(=O)(=O)N(C)c4ccccc4)cc3)ccc2o1	-11%	-19%	3%	8.2µM*	4%
O=C(Nc1ccc(F)cc1)c1cc(S(=O)(=O)Nc2ccc(F)cc2)cs1	2%	?	3%	18µM*	-1%
Cc1ccc(N(CC(=O)N2CCN(c3cc(Cl)ccc3C)CC2)S(=O)(=O)c2c(C)noc2C)cc1	nt	-8%	0%	-29%	nt
Cc1ccc(NC(=O)C2CCCN(c3ncnc4c3nc3n4CCCCC3)C2)cc1Cl (centres undefined)	-12%	-6%	-1%	-14%	-1%
CC(C)Cc1cc(C(=O)N2N=C(C(F)F)CC2(O)C(F)F)c2ccccc2n1 (centres undefined)	-8%	-21%	-1%	?	-4%
COc1ccc(S(=O)(=O)NCCCCCC(=O)O)cc1C(=O)O	1%	-1%	0%	-2%	-3%
CN(Cc1ccccc1)CC1C2CCC(C2)C1O (centres undefined)	-19%	3%	0%	2%	0%
COc1ccc(-c2noc(CSc3nnc(Cc4ccccc4)n3-c3cccc(C)c3)n2)cc1	nt	?	0%	23µM*	nt
CC(C)OCCCn1c(=O)c2ccccc2n2c(-c3ccc(F)cc3)nnc12	nt	-2%	0%	4%	nt
O=S(=O)(c1ccc2c(c1)OCCO2)N1CCN(S(=O)(=O)c2cccs2)CC1	nt	-2%	nt	-14%	nt
CO/N=C/c1ccc(N2CCN(C(=O)c3cccc(C(F)(F)F)c3)CC2)c([N+](=O)[O-])c1	3%	?	1%	?	1%
COc1cccc(OC)c1C(=O)Nn1c(C2CCC2)nc2ccccc2c1=O	-12%	-3%	0%	nt	7%
O=C(NCCCc1cnc[nH]1)NCCCN(Cc1ccc(Cl)c(Cl)c1)c1ccc(Br)cn1	nt	-1%	nt	10%	nt
CCOCCCNC(=O)C1CCN(c2cc(C)nc3c(-c4ccc(Cl)cc4)c(C)nn23)CC1	nt	0%	0%	14%	nt
O=C(C1CCN(c2ncnc3c2nc2n3CCCCC2)CC1)N1CCN(c2ccccc2F)CC1	39%	1%	0%	?	0%
COc1ccc(NC(=S)NCc2ccccc2Cl)c(OC)c1	7%	0%	0%	23µM*	-1%
COc1ccc(N2CC(NC(=O)C(=O)c3c[nH]c4ccccc34)CC2=O)cc1 (centres undefined)	nt	-4%	1%	nt	nt
COc1cc(OC)cc(C(=O)NC(=S)Nc2ccc(NC(=O)c3ccco3)cc2)c1	?	9%	0%	3%	-2%
S=C(Nc1ccc(Oc2ccccc2)cc1)N1CCN(c2ccccn2)CC1	6%	-21%	2%	16µM*	-5%
S=C1Cc2ccccc2N1	17%	16µM*	-1%	12µM*	1%
COC(=O)c1sccc1NC(=O)COc1ccccc1Cl	-8%	3%	13µM*	?	-1%
Cc1ccc(S(=O)(=O)N2CC(O)C[C@H]2C(=O)OCC(=O)N2CCN(c3ccc(F)cc3)CC2)cc1C (some centres undefined)	3%	-11%	0%	16µM*	?
